Data reported in PubChem BioAssay AID1508600 (Functional Genomics Laboratory (NCATS/FGL), 2020).
Among all 53,000 sequences or so, about 3,700 (7%) were called active. This excerpt belongs to a sample that is enriched for actives. Values without a mark were called inactive.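 Rule for the calls: active = gene knockdowns whose robust z-score for IL-1 alpha signal is at least 2 or at most -2, so actives lie on both sides; inactive = the rest.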

Experiment: Components of the Cytosolic LPS Sensing Pathway: Gene Identification via Genome-wide siRNA Screen;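 note: robust z of the log signal after scaling to non-targeting control siRNA wells of the plate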
Conditions: RAW264.7 macrophages, IL-1a HTRF, actives lie on both sides, screened at 100 nM (by protocol), cells primed 5 h with Pam3CSK4 first
Method in brief: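 Using IL-1a HTRF as read-out, the screen measured release from RAW264.7 cells after 48h siRNA knockdown (100 nM), 5 h Pam3CSK4 priming and 24 h cytosolic LipidA. Values were expressed relative to negative-control wells as robust z-scores.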

| Sequence | z-score |
| --- | --- |
| GCUGAGGAAAUGCGAAGUCTT against Tmem98 | 0.0406 |
| GGAGAUGAGCUGUAUGUGATT against Nudt19 | 0.862 |
| GGAAGUCAACCGAGUCUUCTT against Sp140 | 0.011 |
| CCUGAGACCGAAUUUUACCTT against Cer1 | -0.209 |
| GGAGAAGAAAAAGCGGUACTT against Plxnb2 | 2.71 (active) |
| GCUUUUUGUGAAACUGGCCTT against Pstpip2 | 0.191 |
| GGAAGCUUUUGUCGGUCCATT against Hap1 | -0.361 |
| CGAGGCUAACAAACUCAUATT against Guca2a | 0.883 |
| GCACAACUUAUGACUGAAATT against Emc4 | 1.66 |
| GGCAUACCUGGAGAAGUGUTT against Prr5l | -2.31 (active) |
| GCUGCACAAGUGAUAUCCGTT against Trim26 | 0.397 |
| CGGUUUAACAGCAAGGGUATT against Sec61a1 | -2.75 (active) |
| GGUCUUUCCCAGGAUUCCATT against Rab19 | -0.837 |
| GGUAGUCUGAACACUCUAATT against Msto1 | 0.427 |
| GCUCAUUAACGAGAAAGUGTT against Atxn7l2 | -0.991 |
| CGCCAUGUUUAACAAAUUGTT against Limk2 | -2.22 (active) |
| CCUAAUGGAAGGGAAGCCATT against Cox19 | -2.06 (active) |
| CCUACUCGUAUAAUCUUCUTT against Ago3 | 0.496 |
| GGGUCCCAAACAAUAACUUTT against Aebp1 | 1.7 |
| GGGCCAAAUAGCUAUGCAGTT against Aldoc | -0.309 |
| CCUAUCCAGAUGUCAUUAATT against Hoxa11 | 0.849 |
| GGUGCAGAGAAGUGUAACATT against Slc25a21 | -1.6 |

| Sequence | z-score |
| --- | --- |
| CCCACAGUACAUUCUAAAATT against Arsb | 0.776 |
| CGAUUGUCGGGUUUUGUUUTT against Nutf2 | -2.53 (active) |
| GGAGGAUCUAUACCACGGUTT against Npffr2 | 0.565 |
| GGAAGAGGAGGUGACAUACTT against Exd1 | -1.15 |
| GGACAGCAAGACAGAAAACTT against Csf2rb2 | -0.26 |
| GGACAAAAGACAAUCGAGATT against Parp2 | -0.273 |
| GGAAGUUUUGGGAGUGUGUTT against Map3k20 | -1.08 |
| GGUACAGUGUCAUCAUGAATT against Olfr460 | -0.456 |
| CCGUGUGAAUCCCUGCAUUTT against Aldoa | -2.85 (active) |
| GCGCGACCUUCGAAUGUAATT against Rnf5 | -0.834 |
| GCUGCUUUACUUAAGAGUUTT against Srf | 0.625 |
| CCAAGGGUCACCUAUUUUUTT against Kcna5 | 1.97 |
| GGGAAAAAUGGUCAGAUUATT against Colgalt2 | -1.08 |
| GCGAUUAUUUCGCUUUGGATT against Pcdha12 | -0.502 |
| GCUCUAAACAUGAUUCAAGTT against Akap9 | 1.17 |
| CCAGAUUCUAUAAUAGAGUTT against Gabrp | -0.232 |
| GCUGUUGUUCAAUGCCCUGTT against Olfr392 | -0.616 |
| GCUGGGAUAUGAAAUCUAUTT against Gprc6a | 2.74 (active) |
| CCUCACUGUGGUAACAUUATT against Olfr452 | 1.84 |
| GGACGGUGACAAGAACAACTT against Tnnc1 | 1.72 |
| GCCAAGCUCGCCAAGAUUATT against P4ha2 | 0.273 |
| GGAAAAAAGAGAGGUCAGATT against Meox1 | -1.02 |

| Sequence | z-score |
| --- | --- |
| GGCUUUUUGUUAAGGCAGCTT against Ap1ar | 1.59 |
| GGAUAUUGCCAGUAAUUAATT against Kif21a | 0.212 |
| GGCUGUGCUCAGGAUCAAATT against Olfr683 | 2.37 (active) |
| GGCAGCUGAAAGAAGAUCUTT against Dffa | 3.21 (active) |
| GGCCUUGUACUUACACAAGTT against Rspo1 | 0.398 |
| GGCCAUGGAGAACAUAUGCTT against Trpm8 | -2.09 (active) |
| CCGAGCAGUAUGUGAACGUTT against Cela1 | 3.56 (active) |
| GGCUCACAAUUGCUGUGUATT against Psg23 | -0.566 |
| GCCCGUCGGAUAUAAGAUUTT against Cd247 | -0.351 |
| GGAAGGAGAACAUUCCUUUTT against Ces1d | -0.198 |
| GGAGUUCCUAUUUAAUCCCTT against Hoxb8 | -0.419 |
| GCCAGGAAUAGUGAUUAUUTT against Atp11c | -1.19 |
| GGGCAAAAUAUAGCAAUGATT against Vmn1r233 | -2.11 (active) |
| CCCGGAGAGUCAUUUGUGUTT against Cpsf4 | 0.435 |
| CCCAUGCUUAUUACCGAGATT against Rab37 | 0.0517 |
| CCCUCACUAUAACACUAUUTT against Six5 | -0.418 |
| GGCCUGUUUUGUACUUUUATT against Polr3gl | 0.149 |
| GCACCUCCUGGGAUUACAUTT against Crp | 0.412 |
| CGGAUUUUGAAGUACACCGTT against Alg8 | 0.207 |
| GGAGGUAUACAGUAAGGAGTT against Fbxo32 | 0.542 |
| GCUCAUUGGGAUCAUUGGUTT against Fancd2 | 1.45 |
| GGUCAAUGGAGUAGAUUUATT against Pard3 | 2.24 (active) |

| Sequence | z-score |
| --- | --- |
| CGCCACUGCUUUGAUUACUTT against Coa5 | -1.51 |
| CCGAAUCUGUCGUCAAGGUTT against Trem3 | 0.552 |
| GGAGUGUUGCCAGUUCCUATT against Tctn2 | -0.434 |
| GGAUGAAGAUGAAAAAGAUTT against Hoxc9 | -0.247 |
| GCUUUAGAACAGAGGGUUATT against Scd4 | 0.989 |
| GGGAAGUCAUUCACAUAUUTT against Rab39b | -1.58 |
| GCCAAGCAUAAUCUAAUGATT against Prpf4b | 0.851 |
| GGAAAAAUCCAAGAAGCAATT against Zc3h11a | -1.09 |
| GGAGAAGGAGCAGAUUAAATT against Krt8 | 2.07 (active) |
| GCACAGCGGUAAACAAAAUTT against Ywhaz | -0.00575 |
| ACUGUAUGAAGAGGAAACATT against Krt87 | -2.14 (active) |
| GGCUUGUACUACCAUGACATT against Rasgef1b | -2.76 (active) |
| GGCGACAAGCAACUUAUAATT against Mgat4c | 3.25 (active) |
| GUCACUGUGAUGGGAAAUUTT against Olfr895 | -0.847 |
| GGUCUUGCAUGUCUCUGAGTT against Lrrc47 | -1.45 |
| GGCUUCGCUCUGGUUUACUTT against Rap1b | 0.323 |
| CGACCCUCUAAGGAUAUGCTT against Zfp456 | 1.01 |
| GCCAGUUCCUAUCUGGCUUTT against 4931428L18Rik | 1.03 |
| GGAUGAAGACCCAUAUGUGTT against Ap1b1 | -0.287 |
| CGGAUUCGGGAAUUCUAUCTT against Pcgf1 | 0.143 |
| CGCAGCUUUCUAUACUGGCTT against Ngf | 2.41 (active) |
| GGAACUAGUCUGGUGAACUTT against Apoa2 | -1.35 |

| Sequence | z-score |
| --- | --- |
| GGACCUUUUGUCUAUAAUGTT against Arl4c | 0.759 |
| GGACUUACCUUUAACCAACTT against Slc30a4 | 0.42 |
| CGUGAAAAAGUUAGCAAGUTT against Tars2 | 0.198 |
| GGCAACCAGAUAUUUGUUATT against Myef2 | 0.549 |
| CCUGAGACAUACUUAAUGUTT against Anapc10 | 0.747 |
| GGGUUCGAGGAAAAGGAAGTT against Acsf3 | 0.65 |
| GGGCAAACCAGUUAGCAGATT against Atxn2 | 0.278 |
| CCUAAGUUCCUGAAAAUAUTT against Epha5 | -0.454 |
| GCAGGAAGUAAAAUCUCUUTT against Tmem183a | 0.707 |
| GCUGAAGUUCGUACCCUACTT against Osbp2 | -2.42 (active) |
| GGUUUAGGUUUCAUAAUCCTT against Ostc | -0.338 |
| GGAAUUCUCUAUACCAAGATT against P2ry10b | 0.51 |
| CCGCACAAGAGGUAGAUACTT against Ddx5 | -2.56 (active) |
| GCACUACACCUCCAGUUCGTT against Gne | 0.164 |
| GCACAUCGAAAAUGCCCUGTT against Cpt1c | -0.154 |
| GGUUAUCCAGAGAGUGCAUTT against Arl4d | 1.01 |
| GGAUCUUGAAGAUAAGAGCTT against 1810009A15Rik | -0.599 |
| GGUAUGAGUACAAAUACUGTT against Tek | 1.97 |
| GGACUCAGAUAUCUUUCAGTT against Adck1 | -0.328 |
